Measured values from the supplement of paper PMC11417369.
Over roughly 25,000 sequences, “ln(normalized median fluorescence intensity)” has its median near 6.7; the highest 2% begin near 10. Many of the other results were omitted from the sample, so the highest values are more common in it than they were.

tested on: PfHDP1 homeodomain (GST-tagged); assay: gcPBM binding intensity (ln(normalized median fluorescence intensity)); higher = stronger DNA binding
Summary of the method: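 After 1 h on an Agilent 4 × 180k array of primer-extended double-stranded 36-bp intergenic genomic probes and negative controls, bound GST-tagged P. falciparum DNA-binding domains were detected with Alexa488 anti-GST antibody and scanned at 488 nm. The domains had been expressed in E. coli, and binding took place in 1× PBS with 1% milk, 0.2 mg/ml BSA, 0.5% salmon testes DNA and 0.03% Triton X-100. Binding intensity is the highest Masliner-normalised natural-log median intensity across replicate spots of either probe orientation.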

Q: Which “gcPBM binding intensity (ln)” value does the source give for “TATTCAGGTCCAATGGTGCAATATATTTTTGTAATA [GTGCAC_site9607]” here?
A: The value was 10.6.

Q: How did the “gcPBM binding intensity (ln)” value turn out when “AGTGAGAAATACATAATAATACATTATGTGCATATT [XGTACX_negctrl_site247]” was run?
A: Its value is 10.7.

Q: For “AAAAAAAAATCAAAATGTACTTATTTTTATAATAAT [XGTACX_site4712]”, which “gcPBM binding intensity (ln)” value is on record?
A: Its value is 6.31.

Q: “TGTGCCCAAAATTATGCACACACCTAAAATTAATTT [CACACA_site2914]” was tested. Which “gcPBM binding intensity (ln)” value did it give?
A: The value was 10.5.

Q: For “CTAATCGTGCACAACTGTACATTTGTCAAGGGCAAT [XGTACX_site8662]”, which “gcPBM binding intensity (ln)” value is on record?
A: Its value is 10.8.

Q: Which “gcPBM binding intensity (ln)” value does the source give for “ATGATAATTATTAAGGGTACATAAAAATATATCTAT [XGTACX_site8969]” here?
A: The value was 6.36.

Q: “CCTAAATTATATTATGCACACTTAAAAATATATTTA [CACACA_site5861]” was tested. Which “gcPBM binding intensity (ln)” value did it give?
A: Its value is 9.95.

Q: For “AATCAAAGTAATTTAACACACAATTTTAATACTGTT [CACACA_site7169]”, which “gcPBM binding intensity (ln)” value is on record?
A: Its value is 6.23.

Q: For “CTTTTTTTAATGATAACACACATGTTGTGCATAGAC [CACACA_site3270]”, which “gcPBM binding intensity (ln)” value is on record?
A: The value was 10.7.

Q: “TTCTTGTTCCTGAAAGTGCATATAACAAAAATAACA [GTGCAC_site9635]” was tested. Which “gcPBM binding intensity (ln)” value did it give?
A: Its value is 8.06.

Q: Which “gcPBM binding intensity (ln)” value does the source give for CAATAAATCGAAATCGTGCACGGACACATGCAGTAG here?
A: The value was 10.9.

Q: For “GTTGCACAATGTTACACACACAATATATATCGTTAA [CACACA_site1275]”, which “gcPBM binding intensity (ln)” value is on record?
A: The value was 9.41.

Q: Which “gcPBM binding intensity (ln)” value does the source give for “TTATTATTCATATATTCACACATTAAAATTTTTCAA [CACACA_site4243]” here?
A: The value was 6.62.

Q: “GATCCTGGTTCTTGTGGTACTTGTTCATTTGTTATA [XGTACX_site7164]” was tested. Which “gcPBM binding intensity (ln)” value did it give?
A: The value was 6.69.

Q: With “ATAAATTTTTTATGAACACACAAATACACCCACTCA [CACACA_site5465]” as the sequence, how does the “gcPBM binding intensity (ln)” value read?
A: Its value is 7.07.

Q: How did the “gcPBM binding intensity (ln)” value turn out when “GGTATTTTCACATATAGTACACAAAAATAAAATAAA [XGTACX_site2139]” was run?
A: Its value is 6.68.

Q: Which “gcPBM binding intensity (ln)” value does the source give for TTACATACAATTGGTGTGCACATATATATATATATA here?
A: Its value is 10.3.

Q: For “TTATATTTAGTATATGCACACTTTATGTTTGTTATT [CACACA_site5163]”, which “gcPBM binding intensity (ln)” value is on record?
A: Its value is 9.53.

Q: “TATATATATATATATGCATGTACATATATTTGTTAT [TGCATGCA_site379]” was tested. Which “gcPBM binding intensity (ln)” value did it give?
A: The value was 9.2.

Q: “TCAAAAAAAAAAAAAAAAAAAAAAAAAAAAAAAAAA [CACACA_negctrl_site1753]” was tested. Which “gcPBM binding intensity (ln)” value did it give?
A: The value was 5.92.

Q: Which “gcPBM binding intensity (ln)” value does the source give for “TTATTAGAAAAATGCACACCAAAAAAAAAAAAAAAA [CACACA_site2522]” here?
A: The value was 8.93.

Q: Which “gcPBM binding intensity (ln)” value does the source give for “TTTCTTTTTAAATATATACACACCGTGGGTACATAT [CACACA_site9102]” here?
A: The value was 6.81.

Q: With “TATGCACACAATATATGTACTTATATATTTTAAAAA [XGTACX_site5482]” as the sequence, how does the “gcPBM binding intensity (ln)” value read?
A: Its value is 9.96.

Q: Which “gcPBM binding intensity (ln)” value does the source give for “AAATAGTTGTTATGGGTGCAAACCACATATATATAA [GTGCAC_site9428]” here?
A: The value was 8.79.

Q: How did the “gcPBM binding intensity (ln)” value turn out when “ATATATGATGTATTTGTGCACATATATATATTATTA [GTGCAC_site9471]” was run?
A: Its value is 10.7.

Q: With “TTTTTATCAAATAAATGTACACATATTAAATGAAAT [XGTACX_site555]” as the sequence, how does the “gcPBM binding intensity (ln)” value read?
A: The value was 6.6.

Q: With “AAAAAAATCTCCAGTGTGCACAATCACATAATATAT [GTGCAC_site9833]” as the sequence, how does the “gcPBM binding intensity (ln)” value read?
A: Its value is 10.8.

Q: For “ATGTGATAGAAGTACACACACATATGTATTTATAAT [CACACA_site5075]”, which “gcPBM binding intensity (ln)” value is on record?
A: Its value is 6.7.

Q: ACCAATAAATATTTGGTGCATACATATATATATATA was tested. Which “gcPBM binding intensity (ln)” value did it give?
A: Its value is 10.5.

Q: For “TATTCTAATTTTTAAACACACAAATATAAATAAGTA [CACACA_site3149]”, which “gcPBM binding intensity (ln)” value is on record?
A: Its value is 6.35.

Q: Which “gcPBM binding intensity (ln)” value does the source give for “GAAATTTGTTATTGCACACAAATTTTTCTTTTTTTA [CACACA_site2339]” here?
A: Its value is 9.6.

Q: With TTACACATGTATTTGGTGCATGTTGTTAACAAAATA as the sequence, how does the “gcPBM binding intensity (ln)” value read?
A: Its value is 9.83.

Q: “ATAATAATATATATTACACACGCATCGTTCATTTAT [CACACA_site8752]” was tested. Which “gcPBM binding intensity (ln)” value did it give?
A: The value was 7.06.

Q: How did the “gcPBM binding intensity (ln)” value turn out when “AAAGAATACAAAATTGCACACATATTGTGAAAATGT [CACACA_site9327]” was run?
A: Its value is 9.59.

Q: For “TGTATGTATTTTCAATGTACATAAAAAAAAAAAAAA [XGTACX_site4397]”, which “gcPBM binding intensity (ln)” value is on record?
A: Its value is 6.71.

Q: For “TCATACAATATTAAATGTACATATATATATATATAT [XGTACX_site8828]”, which “gcPBM binding intensity (ln)” value is on record?
A: The value was 9.25.

Q: Which “gcPBM binding intensity (ln)” value does the source give for “TTTATTTTATCATTTGCACACGCACCCAGACATAAA [CACACA_site4347]” here?
A: Its value is 10.6.

Q: “ATATATCTACAAATATGTACACACACACATATATAT [XGTACX_site1075]” was tested. Which “gcPBM binding intensity (ln)” value did it give?
A: The value was 6.9.

Q: How did the “gcPBM binding intensity (ln)” value turn out when “TTTTATTTAACTCATAATTTTTTAAAAAACAATTAT [XGTACX_negctrl_site19]” was run?
A: Its value is 6.37.

Q: With “TTTTTCATATTATACTTTTATATACATATATAAAAA [XGTACX_negctrl_site281]” as the sequence, how does the “gcPBM binding intensity (ln)” value read?
A: Its value is 6.49.

Q: With “TGTATATATAAACATGCACACGTGGTTGTATATATA [CACACA_site9078]” as the sequence, how does the “gcPBM binding intensity (ln)” value read?
A: Its value is 8.31.

Q: “CATTATGTCATAAATGCACACATATATATATACATA [CACACA_site8454]” was tested. Which “gcPBM binding intensity (ln)” value did it give?
A: The value was 9.98.

Q: With “GTAGACTGAAACCACACACACATATATATATATATT [CACACA_site605]” as the sequence, how does the “gcPBM binding intensity (ln)” value read?
A: The value was 6.93.

Q: How did the “gcPBM binding intensity (ln)” value turn out when “AACAACAACTAATATGCACACATTTAAAAACAAAAT [CACACA_site2440]” was run?
A: Its value is 9.7.

Q: Which “gcPBM binding intensity (ln)” value does the source give for “TATATATCAATATGCACACACAAGAAGTAATTATAA [CACACA_site7487]” here?
A: The value was 9.74.

Q: For “TTTATATTTTATAAATTATTCATAAATATATTTGTA [TGCATGCA_negctrl_site175]”, which “gcPBM binding intensity (ln)” value is on record?
A: The value was 6.34.
